Each structure is given as a SMILES string. A number with no mark means an inactive call. Results filed as inconclusive are left out. The source made the active and inactive calls. Unless noted, the call rests on the fitted dose curve; in most records, active means well fitted curve in the direction sought with a large enough effect; inconclusive means small, poorly fitted or top-dose-only effect, or another doubt; inactive means no such curve, though single readings can be large; an effect the other way counts as inactive or inconclusive.

The values that follow come from PubChem BioAssay (NCATS).

In assay [1] the target is Rap guanine nucleotide exchange factor 3 (Homo sapiens) (UniProt O95398). Nature of the assay: Confirmatory qHTS for agonist of cAMP-regulated guanine nucleotide exchange factor 3 (EPAC1) (AID 1645881).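 Further: EPAC1 catalysed release of BODIPY-GDP from Rap1B seen as fluorescence loss; 100% = effect of cAMP agonist control; nearly all actives have a fitted effect of over 75% in size.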 Background: Quantitative high-throughput screening tests each substance at several concentrations.
For assay [2], the target named is Rap guanine nucleotide exchange factor 4 (Homo sapiens) (UniProt Q8WZA2). In words: Confirmatory qHTS for agonist of cAMP-regulated guanine nucleotide exchange factor 4 (EPAC2) (AID 1645884).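 Further: nucleotide exchange releases bodipy-GDP from Rap1 and this lowers its fluorescence; on the % scale 0 is the no-effect control and ±100 the full control effect; nearly all actives have a fitted effect of over 65% in size.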
The target in assay [3] is Rap guanine nucleotide exchange factor 3 (Homo sapiens) (UniProt O95398). Nature of the assay: Counterscreen qHTS for antagonist of cAMP-regulated guanine nucleotide exchange factor 3 (EPAC1) (AID 1645888).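 Further: fluorescence loss as bound BODIPY-GDP is released from Rap1B; % of control where 0% means no effect.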 The essentials: (§1)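 Rap1B–BODIPY-GDP (250 nM) with 50 uM GDP; compounds pin-transferred to 9.74 nM–152 uM final (activator) or from 7.32 nM upwards (inhibitor). Fluorescence Ex/Em 480/540 nm read at 5 and 30 min, then after adding cAMP or buffer, at room temperature.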
(In general: Counterscreens check selectivity or assay interference.)

For assay [4] the target is unchanged. Nature of the assay: Counterscreen qHTS for agonist of cAMP-regulated guanine nucleotide exchange factor 3 (EPAC1) (AID 1645889). Further: % of control where 0% means no effect; nearly all actives have a fitted effect of over 40% in size. The gist of the method:
as §1

The target of assay [5] is Rap guanine nucleotide exchange factor 4 (Homo sapiens) (UniProt Q8WZA2). In words: Confirmatory qHTS for antagonist of cAMP-regulated guanine nucleotide exchange factor 4 (EPAC2) (AID 1645885). Further: nearly all actives have a fitted effect of over 25% in size. Further: potency means the concentration at half of the fitted maximal effect. On activity change, negative = inhibition: on the % scale 0 is the no-effect control and ±100 the full control effect.
For assay [6], the target named is Tyrosyl-DNA phosphodiesterase 1 (Homo sapiens) (UniProt Q9NUW8). Nature of the assay: Confirmation Assay for Inhibitors of Tyrosyl-DNA Phosphodiesterase (TDP1) (AID 489007). Further: potency means the concentration at half of the fitted maximal effect; nearly all actives have a fitted effect of over 40% in size. As to conditions: recombinant human TDP1 enzymatic activity, dose-response. The essentials: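 AlphaScreen assay of tyrosine-FITC cleavage from a biotinylated DNA substrate (15 nM) by E. coli-expressed human Tdp1 (1 nM). Sequence: compound preincubation 15 min, reaction 5 min, bead detection 10 min, all at room temperature. No-enzyme wells give maximum signal.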

The target in assay [7] is Glucocorticoid receptor (Homo sapiens) (UniProt P04150). Nature of the assay: GR-GFP Redistribution (AID 450;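 active means compounds whose dose series gives a full or clear partial fitted curve of increased nuclear translocation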; further: potency means the concentration at half of the fitted maximal effect). As to conditions: U2OS GR-GFP nuclear translocation, laser cytometry, 2 h.
Assay [8] has as its target Guanine nucleotide-binding protein G(i) subunit alpha-1 (Homo sapiens) (UniProt P63096). Nature of the assay: qHTS Assay for Inhibitors of RGS12 GoLoco Motif Activity (Green Fluorophore) (AID 879).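 Further: 0% = labeled peptide with Gαi1 and full inhibition = labeled peptide alone without protein; negative values mean loss of peptide binding seen as reduced polarization.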 The essentials:
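A drop in FITC polarization marked displacement of the FITC-tagged RGS12 GoLoco peptide (10 nM) from Gαi1 (50 nM). Compounds were incubated 10 min at room temperature in Tris pH 7.5 buffer containing 150 mM NaCl, 0.1 mM GDP and 0.05% NP40; unlabeled peptide titration served as control.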

In assay [9] the target is Muscarinic acetylcholine receptor M1 (Rattus norvegicus) (UniProt P08482). Nature of the assay: qHTS Assay for Antagonists of Acetylcholine Muscarinic M1 Receptor: Kinetic Measurement of Intracellular Calcium Response (AID 943).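 Further: Fluo-4 calcium signal as peak divided by basal fluorescence over 4 min; series mostly up to about 35 µM; nearly all actives have a fitted effect of over 75% in size.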 The gist of the method: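 Antagonism measured as reduction of carbachol-evoked (EC80, 100 nM final) calcium flux in rat M1-CHO cells after 10 min compound exposure. Fluo-4 signal read kinetically; ratio of maximal to basal fluorescence.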

The target in assay [10] is Pyruvate kinase (Leishmania mexicana) (UniProt Q27686). In words: qHTS Validation Assay for Inhibitors of Leishmania Mexicana Pyruvate Kinase (AID 945).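 Further: 0% = DMSO only neutral control wells.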 The essentials: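 LmPYK E451W 0.2 nM; 0.5 mM PEP, 0.1 mM ADP, 7 mM MgCl2, 50 mM KCl, imidazole pH 7.2, 0.01% Tween 20, 0.05% BSA; 1 h RT; PKLight luminescence; DMSO-normalized.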
Assay [11] deals with Pyruvate kinase PKM (Homo sapiens) (UniProt P14618). In words: qHTS Assay for Activators of Human Muscle Pyruvate Kinase (AID 954; active means well fitted curve in the direction sought with a large enough effect, not every such curve was filed as active;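 further: 0% = uninhibited enzyme and -100% = no enzyme or full thiadiazolimine inhibition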). The essentials: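 Compound pinned into substrate mix (0.5 mM PEP, 0.1 mM ADP), then 0.1 nM PKM2 added; 1 h, RT. Stop/detection luciferase reagent added, luminescence read. Normalized to no-inhibition and no-enzyme or reference-inhibitor controls.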

For assay [12], the target named is Alpha-galactosidase A (Homo sapiens) (UniProt P06280). Nature of the assay: Counterscreen for Glucocerebrosidase Inhibitors: qHTS Assay for Human alpha-Galactosidase at pH 4.5 (AID 992). Further: 0% is about no effect. The essentials: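 Steps: enzyme (2 nM final), then compound across 0.7 nM to 77 uM, then 80 uM fluorogenic galactopyranoside substrate; incubate 20 min at room temperature; quench at pH 10; measure fluorescence at 365/440 nm.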

For assay [13], the target named is alpha-glucosidase (Oryza sativa, rice) (UniProt Q653V4). Nature of the assay: Counterscreen for Glucocerebrosidase Inhibitors: qHTS Assay for Rice alpha-Glucosidase at pH 5.0 (AID 997).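 Further: 0% = full activity with enzyme and -100% = basal without enzyme.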 The gist of the method:
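Endpoint fluorogenic assay at pH 5.0: compounds (0.7 nM to 77 uM) titrated against 4 nM rice enzyme and 400 uM 4-MU-alpha-glucoside for 20 min at room temperature; NaOH/glycine stop, read ex 365/em 440 nm, Hill-fitted AC50.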

Assay [14] has as its target Alpha-galactosidase (Coffea arabica) (UniProt Q42656). In words: Counterscreen for Glucocerebrosidase Inhibitors: qHTS Assay for Coffee Bean alpha-Galactosidase at pH 5.9 (AID 998).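 Further: plate controls were uninhibited enzyme for no effect and no-enzyme basal signal for full effect.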 The essentials:
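Enzyme 2 nM + cpd (0.7 nM–77 uM titration) + 4-MU-alpha-Gal 80 uM, pH 5.9 citrate/Tween-20, RT 20 min, NaOH/glycine stop pH 10, fluor 365/440. Normalized to no-enzyme and full-activity controls; Hill-fit AC50.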

The target in assay [15] is DNA dC->dU-editing enzyme APOBEC-3G (Homo sapiens) (UniProt Q9HC16). In words: qHTS for inhibitors of Vif-A3G interactions: Validation (AID 588379). Further: 0% is about no effect. The gist of the method:
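Yellow fluorescence (Ex 488, Em 500-530) of Vif-coexpressing HeLa A3G-eYFP cells, scanned by Acumen cytometer, reports blocked A3G degradation. Cells plated at 700/well overnight at 37 deg C before compound addition, then a further overnight compound incubation at 37 deg C.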

Rap guanine nucleotide exchange factor 3 (Homo sapiens), sequence (O95398 whole entry, looked up): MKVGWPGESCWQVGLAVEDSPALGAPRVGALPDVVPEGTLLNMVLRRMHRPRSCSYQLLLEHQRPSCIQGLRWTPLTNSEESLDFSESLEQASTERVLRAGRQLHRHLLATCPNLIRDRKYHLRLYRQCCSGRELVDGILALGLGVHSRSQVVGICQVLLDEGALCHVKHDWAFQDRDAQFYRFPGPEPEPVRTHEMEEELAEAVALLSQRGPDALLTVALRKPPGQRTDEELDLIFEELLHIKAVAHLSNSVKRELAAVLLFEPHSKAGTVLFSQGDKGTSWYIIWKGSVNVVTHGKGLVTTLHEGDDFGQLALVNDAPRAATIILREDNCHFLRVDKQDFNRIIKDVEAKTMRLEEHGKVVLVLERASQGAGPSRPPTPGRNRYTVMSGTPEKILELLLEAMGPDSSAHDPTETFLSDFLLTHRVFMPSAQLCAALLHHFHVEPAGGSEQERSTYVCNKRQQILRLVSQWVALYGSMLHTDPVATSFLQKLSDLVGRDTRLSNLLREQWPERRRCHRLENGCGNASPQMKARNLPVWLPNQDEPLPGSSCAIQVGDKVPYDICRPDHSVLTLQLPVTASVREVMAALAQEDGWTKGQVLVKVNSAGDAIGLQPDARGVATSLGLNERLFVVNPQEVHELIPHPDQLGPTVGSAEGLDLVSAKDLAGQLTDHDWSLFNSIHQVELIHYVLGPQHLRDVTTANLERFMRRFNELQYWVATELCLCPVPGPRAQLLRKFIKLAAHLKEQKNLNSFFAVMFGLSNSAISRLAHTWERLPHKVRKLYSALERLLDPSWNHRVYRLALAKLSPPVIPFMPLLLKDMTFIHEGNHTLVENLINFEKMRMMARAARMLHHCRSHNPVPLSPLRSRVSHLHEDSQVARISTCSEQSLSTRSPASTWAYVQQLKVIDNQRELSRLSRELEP
Rap guanine nucleotide exchange factor 4 (Homo sapiens), sequence (Q8WZA2 whole entry, looked up): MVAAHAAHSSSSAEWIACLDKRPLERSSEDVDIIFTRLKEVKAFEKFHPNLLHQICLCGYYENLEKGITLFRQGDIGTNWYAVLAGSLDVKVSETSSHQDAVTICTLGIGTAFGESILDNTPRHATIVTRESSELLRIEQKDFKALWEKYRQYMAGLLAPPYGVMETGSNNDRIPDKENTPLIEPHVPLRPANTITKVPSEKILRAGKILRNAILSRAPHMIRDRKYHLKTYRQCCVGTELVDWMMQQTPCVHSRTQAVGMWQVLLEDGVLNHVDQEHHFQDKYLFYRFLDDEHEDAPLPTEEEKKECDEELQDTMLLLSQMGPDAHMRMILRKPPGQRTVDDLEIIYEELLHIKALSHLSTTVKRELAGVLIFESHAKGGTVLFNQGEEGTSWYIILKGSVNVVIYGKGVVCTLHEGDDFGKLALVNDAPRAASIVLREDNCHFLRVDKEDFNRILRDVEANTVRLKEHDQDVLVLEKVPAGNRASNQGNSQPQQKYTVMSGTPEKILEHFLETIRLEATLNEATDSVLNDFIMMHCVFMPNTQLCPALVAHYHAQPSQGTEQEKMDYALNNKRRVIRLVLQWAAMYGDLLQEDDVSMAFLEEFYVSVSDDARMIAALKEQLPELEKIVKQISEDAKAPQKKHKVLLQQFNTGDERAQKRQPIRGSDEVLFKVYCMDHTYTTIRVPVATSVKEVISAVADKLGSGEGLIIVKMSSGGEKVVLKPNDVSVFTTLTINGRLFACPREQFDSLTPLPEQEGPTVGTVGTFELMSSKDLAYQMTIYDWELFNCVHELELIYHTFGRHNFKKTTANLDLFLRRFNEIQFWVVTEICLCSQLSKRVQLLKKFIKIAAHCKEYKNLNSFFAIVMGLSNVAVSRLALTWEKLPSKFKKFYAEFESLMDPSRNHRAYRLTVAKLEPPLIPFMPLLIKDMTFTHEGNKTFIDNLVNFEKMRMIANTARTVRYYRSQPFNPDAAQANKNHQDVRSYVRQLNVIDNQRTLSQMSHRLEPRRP
DNA dC->dU-editing enzyme APOBEC-3G (Homo sapiens), sequence (Q9HC16 whole entry, looked up): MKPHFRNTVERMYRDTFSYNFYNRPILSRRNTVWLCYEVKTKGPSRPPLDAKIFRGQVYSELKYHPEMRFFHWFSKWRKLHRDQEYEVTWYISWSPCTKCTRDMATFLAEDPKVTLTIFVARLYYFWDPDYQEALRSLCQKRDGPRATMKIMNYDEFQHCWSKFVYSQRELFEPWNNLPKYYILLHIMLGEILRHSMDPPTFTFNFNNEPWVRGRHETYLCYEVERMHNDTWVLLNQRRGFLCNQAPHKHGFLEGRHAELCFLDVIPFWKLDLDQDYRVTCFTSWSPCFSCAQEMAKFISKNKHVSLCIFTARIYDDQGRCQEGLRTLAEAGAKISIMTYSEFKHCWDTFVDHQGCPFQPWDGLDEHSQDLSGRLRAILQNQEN
Pyruvate kinase (Leishmania mexicana), sequence (Q27686 2-499 E452W): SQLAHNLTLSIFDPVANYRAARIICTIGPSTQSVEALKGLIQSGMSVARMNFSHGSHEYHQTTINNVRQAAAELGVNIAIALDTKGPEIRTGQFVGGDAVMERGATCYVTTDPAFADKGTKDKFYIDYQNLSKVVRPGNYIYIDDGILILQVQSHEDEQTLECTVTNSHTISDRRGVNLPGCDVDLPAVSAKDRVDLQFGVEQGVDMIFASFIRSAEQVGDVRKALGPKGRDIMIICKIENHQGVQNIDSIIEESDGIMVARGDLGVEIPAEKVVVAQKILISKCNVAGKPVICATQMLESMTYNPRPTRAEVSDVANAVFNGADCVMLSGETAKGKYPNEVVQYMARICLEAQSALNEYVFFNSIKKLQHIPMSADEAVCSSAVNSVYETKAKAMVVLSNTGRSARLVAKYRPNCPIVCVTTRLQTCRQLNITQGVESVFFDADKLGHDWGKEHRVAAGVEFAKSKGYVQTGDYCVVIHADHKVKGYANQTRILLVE
Guanine nucleotide-binding protein G(i) subunit alpha-1 (Homo sapiens), sequence (P63096 whole entry, looked up): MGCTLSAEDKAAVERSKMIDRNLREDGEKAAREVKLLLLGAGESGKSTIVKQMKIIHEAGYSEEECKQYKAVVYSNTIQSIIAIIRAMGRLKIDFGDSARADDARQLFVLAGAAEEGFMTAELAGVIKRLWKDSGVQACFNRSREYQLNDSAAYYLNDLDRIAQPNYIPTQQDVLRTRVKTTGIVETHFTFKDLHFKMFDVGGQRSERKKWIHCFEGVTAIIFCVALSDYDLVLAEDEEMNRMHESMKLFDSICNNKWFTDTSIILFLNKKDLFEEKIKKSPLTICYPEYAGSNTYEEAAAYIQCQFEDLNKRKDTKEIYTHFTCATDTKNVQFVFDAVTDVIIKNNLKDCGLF
Alpha-galactosidase A (Homo sapiens), sequence (P06280 whole entry, looked up): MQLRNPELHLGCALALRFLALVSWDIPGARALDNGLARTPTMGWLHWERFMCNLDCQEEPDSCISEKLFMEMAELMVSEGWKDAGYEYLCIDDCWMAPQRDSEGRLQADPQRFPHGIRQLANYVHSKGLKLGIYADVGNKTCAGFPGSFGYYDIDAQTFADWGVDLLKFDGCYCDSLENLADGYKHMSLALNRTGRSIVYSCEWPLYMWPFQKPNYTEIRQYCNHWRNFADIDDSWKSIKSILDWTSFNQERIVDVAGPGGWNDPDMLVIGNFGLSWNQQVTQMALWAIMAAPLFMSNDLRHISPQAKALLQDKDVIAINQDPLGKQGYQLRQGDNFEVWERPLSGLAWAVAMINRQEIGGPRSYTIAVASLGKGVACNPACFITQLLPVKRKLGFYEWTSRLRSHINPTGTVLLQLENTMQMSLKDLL
Tyrosyl-DNA phosphodiesterase 1 (Homo sapiens), sequence (Q9NUW8 whole entry, looked up): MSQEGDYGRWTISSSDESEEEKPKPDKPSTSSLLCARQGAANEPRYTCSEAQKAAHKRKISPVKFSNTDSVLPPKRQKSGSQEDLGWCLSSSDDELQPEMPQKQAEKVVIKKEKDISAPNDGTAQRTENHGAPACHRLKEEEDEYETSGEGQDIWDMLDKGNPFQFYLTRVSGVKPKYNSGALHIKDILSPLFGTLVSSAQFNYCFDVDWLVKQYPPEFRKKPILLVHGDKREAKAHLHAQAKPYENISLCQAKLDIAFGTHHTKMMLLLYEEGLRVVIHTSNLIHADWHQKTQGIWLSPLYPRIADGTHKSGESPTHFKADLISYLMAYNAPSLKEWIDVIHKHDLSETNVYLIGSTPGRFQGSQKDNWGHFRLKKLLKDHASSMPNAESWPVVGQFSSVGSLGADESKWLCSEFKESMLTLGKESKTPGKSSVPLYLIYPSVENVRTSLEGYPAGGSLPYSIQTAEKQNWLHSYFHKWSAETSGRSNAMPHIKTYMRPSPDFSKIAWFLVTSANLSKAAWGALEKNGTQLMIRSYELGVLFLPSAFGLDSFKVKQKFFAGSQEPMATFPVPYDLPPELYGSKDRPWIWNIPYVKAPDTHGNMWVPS
Alpha-galactosidase (Coffea arabica), sequence (Q42656 whole entry, looked up): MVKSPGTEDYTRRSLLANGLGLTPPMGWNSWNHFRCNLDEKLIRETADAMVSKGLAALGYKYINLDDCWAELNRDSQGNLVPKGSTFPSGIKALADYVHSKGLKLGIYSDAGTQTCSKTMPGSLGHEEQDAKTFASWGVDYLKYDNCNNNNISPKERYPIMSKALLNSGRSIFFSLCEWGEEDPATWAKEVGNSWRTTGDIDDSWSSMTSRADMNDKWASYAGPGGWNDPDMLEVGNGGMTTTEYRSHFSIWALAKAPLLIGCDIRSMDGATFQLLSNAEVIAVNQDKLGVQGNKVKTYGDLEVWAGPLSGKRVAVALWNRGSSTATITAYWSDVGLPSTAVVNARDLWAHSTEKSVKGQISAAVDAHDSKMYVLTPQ

For the compound `Cc1oc(-c2ccccc2)nc1CN1C(=O)CN=C(c2ccccc2)c2ccccc21`, the Potency result in assay [1] is “inactive”. In addition, the activation in [2] was 7.27% [at 17.1 µM, percent relative to cAMP agonist control]; in [4] it was 28.8% [at 30.8 µM]. In addition, in [3], the activity change, negative = inhibition was -7.89% [at 30.8 µM].

As to `COc1ccc(-n2nnnc2C(c2cccs2)N2CCC(n3c(=O)[nH]c4ccccc43)CC2)cc1` (configuration not stated), the Potency entry in assay [1] and in assay [5] was “inactive” each time. Besides, in assay [3], the compound was classed as inactive.

Regarding `CCOC(=O)[C@]12Cc3cc(OC)ccc3[C@H]1N(C1CCCCC1)C(=O)c1ccccc12`, the Potency entry in [1], in assay [2] and in assay [4] was “inactive” throughout. Moreover, the compound was classed as inactive in assay [3].

As to `COc1ccc(C2C=C(C)Oc3c2c(=O)oc2ccccc32)cc1OC` (configuration not stated), in assay [1], the Potency entry was “inactive”. In addition, the Potency in assay [5] was 30.1 µM (active). For the same compound, the outcome in [3] was inactive.

For `NC(=O)c1ccc(N=Cc2c(O)n(Cc3ccco3)c(=O)[nH]c2=O)cc1`, in assay [6], the Potency is 14.1 µM (active). For the same compound, the Potency result in assay [1], in [2], in [5] and in assay [4] was “inactive” each time. For the same compound, the compound was called inactive in assay [3].

For `CCCCCCC(C)(C)c1ccc([C@@H]2C[C@H](O)CC[C@@H]2CCCO)c(O)c1`, the Potency in assay [7] was over 46 µM; in [5], 35 µM (active). The result in assay [8], in assay [11], in assay [12], in assay [13], in assay [14] and in [15] was inactive. Also, the Potency result in assay [9], in assay [10], in [1] and in assay [2] was “inactive” each time.

Regarding `COCCNC(=O)c1c(N)n(CCC(C)C)c2nc3ccccc3nc12`, in assay [1], the Potency entry was “inactive”. Moreover, the activation in [2] was 10.8% [at 17.1 µM, percent relative to cAMP agonist control]; in [4], 26.5% [at 30.8 µM]. The activity change, negative = inhibition in assay [5] was -8.1% [at 12.7 µM]; in [3] it was -2.48% [at 30.8 µM].
